Assay [1] can be described thus: nuclear p53 accumulation, HPV+ cells – imaging, p53-positive nuclei imaging, 24 h, 48 h (AID 1508601). To be noted: 24/48 h.
In assay [2] the target is Cellular tumor antigen p53 (Homo sapiens) (UniProt P04637). Described as above. To be noted: 24/48 h, stronger effect = higher value.
Where [3] appears, read: measured here: cell number at 24 h, Library stock concentration: 3.33 mM.
Where [4] appears, read: measured here: cell number at 48 h, Library stock concentration: 3.33 mM.
[5] abbreviates: Library stock concentration: 3.33 mM.
Setting [6] is: measured here: p53 positive nuclei at 24 h, Library stock concentration: 3.33 mM.
The mark [7] stands for this setting: measured here: cell number at 24 h, Library stock concentration: 46 uM.
[8] abbreviates: measured here: cell number at 24 h, Library stock concentration: 278 uM.
The mark [9] stands for this setting: measured here: cell number at 24 h, Library stock concentration: 1.67 mM.
[10] abbreviates: measured here: cell number at 24 h, Library stock concentration: 10 mM.
[11] abbreviates: measured here: cell number at 48 h, Library stock concentration: 46 uM.
[12] abbreviates: measured here: cell number at 48 h, Library stock concentration: 278 uM.
[13] abbreviates: measured here: cell number at 48 h, Library stock concentration: 1.67 mM.
The mark [14] stands for this setting: measured here: cell number at 48 h, Library stock concentration: 10 mM.
The mark [15] stands for this setting: Library stock concentration: 46 uM.
[16] abbreviates: Library stock concentration: 278 uM.
The mark [17] stands for this setting: Library stock concentration: 1.67 mM.
[18] abbreviates: Library stock concentration: 10 mM.
Setting [19] is: measured here: p53 positive nuclei at 24 h, Library stock concentration: 46 uM.
Where [20] appears, read: measured here: p53 positive nuclei at 24 h, Library stock concentration: 278 uM.
The mark [21] stands for this setting: measured here: p53 positive nuclei at 24 h, Library stock concentration: 1.67 mM.
Where [22] appears, read: measured here: p53 positive nuclei at 24 h, Library stock concentration: 10 mM.
Setting [23] is: measured here: cell number at 24 h, concentration not given here.
Where [24] appears, read: measured here: cell number at 48 h, concentration not given here.
[25] abbreviates: measured here: p53 positive nuclei at 24 h, concentration not given here.

Values joined by “and” are separate entries in the source; they are usually repeats but may differ in a detail not shown here. Equal values may be shown once. The whole screen tested about 5,700 compounds, of which about 85 (1%) were called active. This is one part of a sample in which actives are shown more often than they occur. No stated cut-off is given here; in the data, active means p53-positive nuclei above about 36% (passing the limit was not always enough); inactive means the rest. The source holds several records for some structures; these can differ, active in one and inactive in another.

Cellular tumor antigen p53 (Homo sapiens), sequence (P04637 whole entry, looked up): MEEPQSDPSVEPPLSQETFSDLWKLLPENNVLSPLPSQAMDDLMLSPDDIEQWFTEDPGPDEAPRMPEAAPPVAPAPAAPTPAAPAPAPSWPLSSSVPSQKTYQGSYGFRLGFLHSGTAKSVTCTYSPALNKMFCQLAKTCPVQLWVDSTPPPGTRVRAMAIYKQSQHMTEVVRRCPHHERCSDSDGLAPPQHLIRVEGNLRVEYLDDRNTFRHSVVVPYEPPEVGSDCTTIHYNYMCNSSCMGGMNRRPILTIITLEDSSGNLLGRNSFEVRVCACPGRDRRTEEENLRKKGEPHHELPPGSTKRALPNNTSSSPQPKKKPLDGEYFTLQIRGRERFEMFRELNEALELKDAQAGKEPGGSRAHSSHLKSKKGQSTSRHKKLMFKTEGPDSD

Regarding `O=C1O[C@H](C(O)CO)C(O)C1O` (stereo partly drawn), the nuclei count, normalised in assay [1] (setting [3]) was 110%; in assay [1] (setting [4]), 103%. Moreover, the p53-positive nuclei, normalised in assay [2] (setting [5]) is -0.204% (inactive); in assay [2] (setting [6]), -0.283%.

Consider `COc1ccc(F)c(F)c1C(=O)c1cnc(NC2CCN(S(C)(=O)=O)CC2)nc1N`, for which the nuclei count, normalised worked out at 43.7% in assay [1] (setting [3]) and 27.7% in assay [1] (setting [4]). Moreover, the values for the p53-positive nuclei, normalised in assay [2] (setting [5]) and in assay [2] (setting [6]) were 67.1% (active) and 73.8%, respectively.

Consider `Cc1cc(OCCCS(C)(=O)=O)cc(C)c1-c1cccc(COc2ccc3c(c2)OCC3CC(=O)O)c1` (stereo not drawn), for which the nuclei count, normalised in assay [1] (setting [7]) came to 101%; in assay [1] (setting [8]), 107%; in assay [1] (setting [9]), 104%; in assay [1] (setting [3]), 125%; in assay [1] (setting [10]), 103%; in assay [1] (setting [11]), 105%. The nuclei count, normalised in assay [1] (setting [12]) is 104%; in assay [1] (setting [13]) it was 104%; in assay [1] (setting [4]) it was 119%; in assay [1] (setting [14]), 103%. The p53-positive nuclei, normalised in assay [2] (setting [15]) is -0.0206% (inactive); in assay [2] (setting [16]), -0.0568% (inactive); in assay [2] (setting [17]), -0.0557% (inactive); in assay [2] (setting [5]), -0.149% (inactive); in assay [2] (setting [18]), 0.322% (inactive); in assay [2] (setting [19]), -0.152%. The p53-positive nuclei, normalised in assay [2] (setting [20]) was 0.151%; in assay [2] (setting [21]), -0.156%; in assay [2] (setting [6]), -0.546%; in assay [2] (setting [22]), -0.0299%.

Turning to `O=C(O)/C=C/CCCCCCCCC(=O)O`, the nuclei count, normalised in assay [1] (setting [23]) is 111%; in assay [1] (setting [24]), 107%. The p53-positive nuclei, normalised in assay [2] (concentration not given here) was 0.0752% (inactive); in assay [2] (setting [25]), 0.0107%.

Take `C=C1C(=O)OC(CCCCCCCC)C1C(=O)O` (stereo not drawn): the nuclei count, normalised in assay [1] (measured here: cell number at 24 h, Library stock concentration: 500 nM) amounted to 115%; in assay [1] (measured here: cell number at 24 h, Library stock concentration: 1.5 uM), 107%; in assay [1] (measured here: cell number at 24 h, Library stock concentration: 4.6 uM), 111%; in assay [1] (measured here: cell number at 24 h, Library stock concentration: 13.7 uM) it was 112%; in assay [1] (measured here: cell number at 24 h, Library stock concentration: 41 uM), 108%; in assay [1] (measured here: cell number at 24 h, Library stock concentration: 123 uM), 110%. Also, the nuclei count, normalised is 116% in assay [1] (measured here: cell number at 24 h, Library stock concentration: 370 uM); 116% in assay [1] (measured here: cell number at 24 h, Library stock concentration: 1.111 mM); 114% in assay [1] (measured here: cell number at 24 h, Library stock concentration: 3.333 mM); 106% in assay [1] (setting [10]); 112% in assay [1] (measured here: cell number at 48 h, Library stock concentration: 500 nM); 108% in assay [1] (measured here: cell number at 48 h, Library stock concentration: 1.5 uM). The nuclei count, normalised in assay [1] (measured here: cell number at 48 h, Library stock concentration: 4.6 uM) turned out to be 109%; in assay [1] (measured here: cell number at 48 h, Library stock concentration: 13.7 uM), 110%; in assay [1] (measured here: cell number at 48 h, Library stock concentration: 41 uM), 105%; in assay [1] (measured here: cell number at 48 h, Library stock concentration: 123 uM) it was 108%; in assay [1] (measured here: cell number at 48 h, Library stock concentration: 370 uM) it was 116%; in assay [1] (measured here: cell number at 48 h, Library stock concentration: 1.111 mM), 114%. For the same molecule, the nuclei count, normalised in assay [1] (measured here: cell number at 48 h, Library stock concentration: 3.333 mM) was 112%; in assay [1] (setting [14]) it was 107%. Moreover, the p53-positive nuclei, normalised is 0.247% (inactive) in assay [2] (Library stock concentration: 500 nM); -0.0382% (inactive) in assay [2] (Library stock concentration: 1.5 uM); -0.0805% (inactive) in assay [2] (Library stock concentration: 4.6 uM); -0.0825% (inactive) in assay [2] (Library stock concentration: 13.7 uM); 0.00899% (inactive) in assay [2] (Library stock concentration: 41 uM); -0.155% (inactive) in assay [2] (Library stock concentration: 123 uM). Also, the p53-positive nuclei, normalised was 0.0153% (inactive) in assay [2] (Library stock concentration: 370 uM); -0.0515% (inactive) in assay [2] (Library stock concentration: 1.111 mM); 0.104% (inactive) in assay [2] (Library stock concentration: 3.333 mM); 0.0835% (inactive) in assay [2] (setting [18]); -0.115% in assay [2] (measured here: p53 positive nuclei at 24 h, Library stock concentration: 500 nM); 0.12% in assay [2] (measured here: p53 positive nuclei at 24 h, Library stock concentration: 1.5 uM). The p53-positive nuclei, normalised in assay [2] (measured here: p53 positive nuclei at 24 h, Library stock concentration: 4.6 uM) was -0.0584%; in assay [2] (measured here: p53 positive nuclei at 24 h, Library stock concentration: 13.7 uM) it was -0.0585%; in assay [2] (measured here: p53 positive nuclei at 24 h, Library stock concentration: 41 uM) it was 0.0028%; in assay [2] (measured here: p53 positive nuclei at 24 h, Library stock concentration: 123 uM) it was -0.115%; in assay [2] (measured here: p53 positive nuclei at 24 h, Library stock concentration: 370 uM), -0.0115%; in assay [2] (measured here: p53 positive nuclei at 24 h, Library stock concentration: 1.111 mM), 0.0471%. Besides, the p53-positive nuclei, normalised in assay [2] (measured here: p53 positive nuclei at 24 h, Library stock concentration: 3.333 mM) is 0.103%; in assay [2] (setting [22]) it was -0.112%.

As for `O=C(CCCCCCC(=O)Nc1ccccc1)NO`, the nuclei count, normalised in assay [1] (measured here: cell number at 24 h, Library stock concentration: 80 uM) is 112%; in assay [1] (measured here: cell number at 24 h, Library stock concentration: 400 uM), 108% and 112%; in assay [1] (measured here: cell number at 24 h, Library stock concentration: 2 mM), 91.7% and 119%; in assay [1] (setting [3]), 78.1%; in assay [1] (setting [10]) it was 48.6% and 60.7%; in assay [1] (setting [23]), 97.6%. In addition, the nuclei count, normalised in assay [1] (measured here: cell number at 48 h, Library stock concentration: 80 uM) was 108% and 95.5%; in assay [1] (measured here: cell number at 48 h, Library stock concentration: 400 uM) it was 95.7% and 94.9%; in assay [1] (measured here: cell number at 48 h, Library stock concentration: 2 mM), 94.4% and 101%; in assay [1] (setting [4]), 74.5%; in assay [1] (setting [14]) it was 30.2% and 39.7%; in assay [1] (setting [24]), 95.7%. The p53-positive nuclei, normalised was 0.114% (inactive) and -0.578% (inactive) in assay [2] (Library stock concentration: 80 uM); -0.0686% (inactive) and -0.456% (inactive) in assay [2] (Library stock concentration: 400 uM); 1.4% (inactive) and -0.595% (inactive) in assay [2] (Library stock concentration: 2 mM); 4.65% (inactive) in assay [2] (setting [5]); 53.5% (active) and 27.2% (inactive) in assay [2] (setting [18]); 0.0822% (inactive) in assay [2] (concentration not given here). Further, the p53-positive nuclei, normalised in assay [2] (measured here: p53 positive nuclei at 24 h, Library stock concentration: 80 uM) was 0.178% and -0.162%; in assay [2] (measured here: p53 positive nuclei at 24 h, Library stock concentration: 400 uM) it was -0.0144% and -0.0685%; in assay [2] (measured here: p53 positive nuclei at 24 h, Library stock concentration: 2 mM) it was 2.42% and 0.0577%; in assay [2] (setting [6]), 8.5%; in assay [2] (setting [22]), 65.2% and 32.1%; in assay [2] (setting [25]), 0.00812%.

For `Cc1ccc(NC(=O)CCCCCC(=O)Nc2ccccc2N)cc1`, the nuclei count, normalised was determined as 111% in assay [1] (setting [23]) and 104% in assay [1] (setting [24]). The figures for the p53-positive nuclei, normalised in assay [2] (concentration not given here) and in assay [2] (setting [25]) were -0.139% (inactive) and -0.0721%, respectively.

Consider `Nc1ccccc1NC(=O)CCCCCCC(=O)Nc1ccccc1`, for which the results for the nuclei count, normalised in assay [1] (setting [23]) and in assay [1] (setting [24]) were 102% and 99.7%, respectively. For the same molecule, the p53-positive nuclei, normalised was -0.185% (inactive) in assay [2] (concentration not given here) and -0.135% in assay [2] (setting [25]).

As for `O=C(Nc1ccc2nccnc2c1)c1csc(Cc2ccccc2)n1`, the figures for the nuclei count, normalised in assay [1] (setting [23]) and in assay [1] (setting [24]) were 101% and 102%, respectively. Moreover, the p53-positive nuclei, normalised in assay [2] (concentration not given here) is 0.478% (inactive); in assay [2] (setting [25]) it was 0.426%.

On to `O=C(O)CCCCCCCCCCCNC(=O)NC12CC3CC(CC(C3)C1)C2`, for which the nuclei count, normalised in assay [1] (setting [7]) came out at 111%; in assay [1] (setting [8]), 105%; in assay [1] (setting [9]), 106%; in assay [1] (setting [10]), 101%; in assay [1] (setting [23]), 106%; in assay [1] (setting [11]), 111%. Further, the nuclei count, normalised is 105% in assay [1] (setting [12]), 103% in assay [1] (setting [13]), 101% in assay [1] (setting [14]) and 113% in assay [1] (setting [24]). For the same molecule, the p53-positive nuclei, normalised in assay [2] (setting [15]) is -0.188% (inactive); in assay [2] (setting [16]), 0.036% (inactive); in assay [2] (setting [17]), 0.0433% (inactive); in assay [2] (setting [18]), 0.0468% (inactive); in assay [2] (concentration not given here), -0.166% (inactive); in assay [2] (setting [19]), -0.135%. Also, the p53-positive nuclei, normalised in assay [2] (setting [20]) is -0.135%; in assay [2] (setting [21]) it was 0.0415%; in assay [2] (setting [22]) it was -0.0737%; in assay [2] (setting [25]), -0.144%.

The record behind these values is PubChem BioAssay AID1508601 (ICCB-Longwood Screening Facility, Harvard Medical School, 2020).
